Experimental findings from PubChem BioAssay (EPA / NIEHS) are described below.

Read-out in test [1]: Macrophage colony-stimulating factor (MCSF), CSF1 (gene 1435)
The test is described as follows: BSK_hDFCGF_MCSF: BioMAP Diversity Plus: hDFCGF Assay for Macrophage colony-stimulating factor (MCSF) Biomarker Activity (AID 2283060). The settings on record: primary human foreskin fibroblasts; actives raise or lower the signal. A digest of the protocol:
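Primary human foreskin fibroblasts dosed with chemical; 24 h later, M-CSF quantified by ELISA; curves fitted in both directions vs DMSO negative control.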

Test [2] is described as follows: BSK_hDFCGF_SRB: Viability Assessment in the BioMAP Diversity Plus: hDFCGF Assay (AID 2283061).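 Also: cells exposed to compound for 24 h before the read.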 The settings on record: primary human foreskin fibroblasts. In a few lines: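 Readout is SRB absorbance at 560 nm, reflecting total protein in parallel cultures of human foreskin fibroblasts harvested 24 h after chemical dosing. Activity was fitted bidirectionally relative to DMSO.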

Read-out in test [3]: TIMP metallopeptidase inhibitor 1 (TIMP1), TIMP1 (gene 7076)
The test is described as follows: BSK_hDFCGF_TIMP1: BioMAP Diversity Plus: hDFCGF Assay for TIMP metallopeptidase inhibitor 1 (TIMP1) Biomarker Activity (AID 2283062). The following applies: primary human foreskin fibroblasts; actives raise or lower the signal. A digest of the protocol:
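Human skin fibroblasts (primary), hDFCGF system; compound exposure 24 h; TIMP-1 by ELISA; bidirectional fit vs DMSO negative control; overt cytotoxicity by SRB in parallel wells.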

Read-out in test [4]: Monokine induced gamma interferon (MIG), CXCL9 (gene 4283)
The test is described as follows: BSK_hDFCGF_MIG: BioMAP Diversity Plus: hDFCGF Assay for Monokine induced gamma interferon (MIG) Biomarker Activity (AID 2283063). The following applies: primary human foreskin fibroblasts; actives raise or lower the signal. A digest of the protocol:
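Chemicals were added to primary human foreskin fibroblast cultures, which were sampled 24 h later. MIG levels were then quantified by ELISA and responses fitted in both directions relative to DMSO.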

Read-out in test [5]: Matrix Metallopeptidase 1 (MMP1), MMP1 (gene 4312)
The test is described as follows: BSK_hDFCGF_MMP1: BioMAP Diversity Plus: hDFCGF Assay for Matrix Metallopeptidase 1 (MMP1) Biomarker Activity (AID 2283064). The following applies: primary human foreskin fibroblasts; actives raise or lower the signal. A digest of the protocol:
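Primary human foreskin fibroblasts in the hDFCGF system were dosed with test chemical, and MMP1 was measured by ELISA 24 h later. Values come from bidirectional curve fitting against the DMSO baseline.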

Read-out in test [6]: Vascular cell adhesion molecule 1 (VCAM1), VCAM1 (gene 7412)
The test is described as follows: BSK_hDFCGF_VCAM1: BioMAP Diversity Plus: hDFCGF Assay for Vascular cell adhesion molecule 1 (VCAM1) Biomarker Activity (AID 2283065). The settings on record: primary human foreskin fibroblasts; actives raise or lower the signal. A digest of the protocol:
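Human foreskin fibroblast primary cells, chemical exposure 24 h; VCAM-1 by ELISA; bidirectional fit, DMSO = negative control/baseline.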

Read-out in test [7]: Plasminogen activator inhibitor-1 (PAI1), SERPINE1 (gene 5054)
The test is described as follows: BSK_hDFCGF_PAI1: BioMAP Diversity Plus: hDFCGF Assay for Plasminogen activator inhibitor-1 (PAI1) Biomarker Activity (AID 2283066). The following applies: primary human foreskin fibroblasts; actives raise or lower the signal. A digest of the protocol:
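PAI-1 levels, determined by ELISA, served as the endpoint in human foreskin fibroblast cultures exposed to compound for 24 h, with DMSO as baseline.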

Read-out in test [8]: Intercellular Adhesion Molecule 1 (ICAM1), ICAM1 (gene 3383)
The test is described as follows: BSK_KF3CT_ICAM1: BioMAP Diversity Plus: KF3CT Assay for Intercellular Adhesion Molecule 1 (ICAM1) Biomarker Activity (AID 2283067). The settings on record: primary human keratinocytes with fibroblasts; actives raise or lower the signal. A digest of the protocol:
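ICAM-1 levels are measured by ELISA 24 h after dosing a primary human co-culture of keratinocytes and foreskin fibroblasts. Activity in either direction is fitted relative to DMSO vehicle.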

Read-out in test [9]: Interferon-gamma inducible Protein 10 (IP10), CXCL10 (gene 3627)
The test is described as follows: BSK_KF3CT_IP10: BioMAP Diversity Plus: KF3CT Assay for Interferon-gamma inducible Protein 10 (IP10) Biomarker Activity (AID 2283068). The settings on record: primary human keratinocytes with fibroblasts; actives raise or lower the signal. A digest of the protocol:
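ELISA read-out of IP-10 after 24 h chemical dosing of human skin primary co-culture (keratinocytes, foreskin fibroblasts). Gain or loss of signal relative to DMSO, bidirectional curve fit.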

Test [10] is described as follows: BSK_KF3CT_SRB: Viability Assessment in the BioMAP Diversity Plus: KF3CT Assay (AID 2283069).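 Also: total protein by sulforhodamine B staining as a cytotoxicity measure; read 24 h after compound addition.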 The following applies: primary human keratinocytes with fibroblasts. A digest of the protocol: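 Human primary keratinocyte plus foreskin fibroblast co-culture exposed to chemicals for 24 h. Total protein measured by 0.1% sulforhodamine B staining after 10% TCA fixation, read at 560 nm; bidirectional fitting versus DMSO baseline.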

Read-out in test [11]: Interleukin-1 alpha (IL1a), IL1A (gene 3552)
The test is described as follows: BSK_KF3CT_IL1a: BioMAP Diversity Plus: KF3CT Assay for Interleukin-1 alpha (IL1a) Biomarker Activity (AID 2283070). The settings on record: primary human keratinocytes with fibroblasts; actives raise or lower the signal. In a few lines: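 Human keratinocyte plus foreskin fibroblast primary co-culture, sampled 24 h after chemical dosing. IL-1a measured by ELISA; responses fitted bidirectionally against DMSO baseline (negative control), so gain or loss of signal both count.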

Read-out in test [12]: TIMP metallopeptidase inhibitor 2 (TIMP2), TIMP2 (gene 7077)
The test is described as follows: BSK_KF3CT_TIMP2: BioMAP Diversity Plus: KF3CT Assay for TIMP metallopeptidase inhibitor 2 (TIMP2) Biomarker Activity (AID 2283071). The settings on record: primary human keratinocytes with fibroblasts; actives raise or lower the signal. A digest of the protocol:
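Keratinocyte–fibroblast co-culture, 24 h exposure; TIMP-2 ELISA, DMSO-normalised bidirectional fit. Parallel SRB (0.1%, TCA-fixed, 560 nm) total-protein staining gauges cytotoxicity.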

Read-out in test [13]: Matrix Metallopeptidase 9 (MMP9), MMP9 (gene 4318)
The test is described as follows: BSK_KF3CT_MMP9: BioMAP Diversity Plus: KF3CT Assay for Matrix Metallopeptidase 9 (MMP9) Biomarker Activity (AID 2283074). The settings on record: primary human keratinocytes with fibroblasts; actives raise or lower the signal. A digest of the protocol:
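Keratinocyte plus foreskin fibroblast human primary skin co-culture was dosed with chemical and MMP-9 was quantified by ELISA 24 h later. Bidirectional curve fitting used DMSO as negative control and activity baseline.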

Read-out in test [14]: urokinase plasminogen activator (uPA), PLAU (gene 5328)
The test is described as follows: BSK_KF3CT_uPA: BioMAP Diversity Plus: KF3CT Assay for urokinase plasminogen activator (uPA) Biomarker Activity (AID 2283075). The following applies: primary human keratinocytes with fibroblasts; actives raise or lower the signal. A digest of the protocol: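 Human keratinocyte plus foreskin fibroblast primary co-culture exposed to chemical for 24 h. uPA levels were quantified by ELISA, and activity was fitted bidirectionally against a DMSO negative-control baseline.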

Read-out in another test: CD40, CD40 (gene 958)
The test is described as follows: BSK_LPS_CD40: BioMAP Diversity Plus: LPS Assay for CD40 Biomarker Activity (AID 2283076). The following applies: primary human HUVEC with PBMC; actives raise or lower the signal. A digest of the protocol:
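Cells were dosed, incubated 24 h, then assayed for CD40 by ELISA. Gain or loss of signal was analysed relative to DMSO controls. The culture paired human umbilical vein endothelium with peripheral blood mononuclear cells.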

Read-out in test [15]: E-selectin (Homo sapiens) (UniProt P16581)
The test is described as follows: BSK_LPS_Eselectin: BioMAP Diversity Plus: LPS Assay for Eselectin Biomarker Activity (AID 2283077). The following applies: primary human HUVEC with PBMC; actives raise or lower the signal. A digest of the protocol: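 Primary human vascular co-culture (endothelium plus PBMC) was dosed with chemical, then E-selectin quantified by ELISA at 24 h. Endpoint values derive from bidirectional curve fitting relative to DMSO.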

Read-out in test [16]: Interleukin-8 (IL8), CXCL8 (gene 3576)
The test is described as follows: BSK_LPS_IL8: BioMAP Diversity Plus: LPS Assay for Interleukin-8 (IL8) Biomarker Activity (AID 2283078). The following applies: primary human HUVEC with PBMC; actives raise or lower the signal. A digest of the protocol:
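Readout is IL-8 by ELISA, taken 24 h after compounds were added to LPS-stimulated endothelial/PBMC co-cultures. Both increases and decreases relative to DMSO control were scored through bidirectional fitting.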

Test [17] is described as follows: BSK_LPS_SRB: Viability Assessment in the BioMAP Diversity Plus: LPS Assay (AID 2283079).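 Also: total protein by sulforhodamine B absorbance as a cytotoxicity measure; measured one day after compound addition.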 The following applies: primary human HUVEC with PBMC. A digest of the protocol: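 Readout is SRB absorbance at 560 nm (0.1% stain, TCA-fixed parallel cultures) as a total-protein cytotoxicity measure. Cells: primary human umbilical vein endothelium plus peripheral blood mononuclear cells, 24 h after chemical exposure; DMSO served as baseline.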

Read-out in test [18]: Interleukin-1 alpha (IL1a), IL1A (gene 3552)
The test is described as follows: BSK_LPS_IL1a: BioMAP Diversity Plus: LPS Assay for Interleukin-1 alpha (IL1a) Biomarker Activity (AID 2283080). The following applies: primary human HUVEC with PBMC; actives raise or lower the signal. A digest of the protocol: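 ELISA read-out of IL-1 alpha from a human primary vascular co-culture (endothelium plus PBMC) under LPS, sampled 24 hours post-dosing. Activity was fitted in both directions relative to DMSO controls.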

Calls of active or inactive are those of the source. The calls were made as follows: active = hit-call score of the fitted dose curve at least 0.9, where 1 is the maximum; inactive = score below 0.9.

E-selectin (Homo sapiens), sequence (P16581 whole entry, looked up): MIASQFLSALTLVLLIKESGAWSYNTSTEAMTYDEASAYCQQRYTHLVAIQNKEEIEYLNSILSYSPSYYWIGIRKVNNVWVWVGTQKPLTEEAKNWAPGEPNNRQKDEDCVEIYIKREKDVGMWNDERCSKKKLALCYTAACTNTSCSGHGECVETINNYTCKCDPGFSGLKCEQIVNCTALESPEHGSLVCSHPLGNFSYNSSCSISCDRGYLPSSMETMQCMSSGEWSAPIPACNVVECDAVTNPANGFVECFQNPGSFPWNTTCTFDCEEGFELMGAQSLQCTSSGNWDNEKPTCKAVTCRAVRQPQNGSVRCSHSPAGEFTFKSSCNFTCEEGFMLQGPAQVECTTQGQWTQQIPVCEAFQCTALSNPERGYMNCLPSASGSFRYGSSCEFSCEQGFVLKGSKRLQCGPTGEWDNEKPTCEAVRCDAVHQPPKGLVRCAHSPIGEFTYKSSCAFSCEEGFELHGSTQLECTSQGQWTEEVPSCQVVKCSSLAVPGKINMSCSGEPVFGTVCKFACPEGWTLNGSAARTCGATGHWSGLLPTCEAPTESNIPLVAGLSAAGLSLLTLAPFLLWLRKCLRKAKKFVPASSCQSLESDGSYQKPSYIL

Turning to `CCN(CC)c1ccc2c(c1)Oc1cc(N(CC)CC)ccc1C21OC(=O)c2ccccc21`, the result in test [1], in test [2], in test [3], in test [4], in test [5] and in test [6] was inactive. In addition, the outcome in [7], in test [8], in test [9], in [10], in test [11] and in test [12] was inactive. Moreover, the outcome was “inactive” in [13]; “inactive” in test [14]; “inactive” with CD40, CD40 (gene 958); “inactive” in test [15]; “inactive” in test [17]; “inactive” in test [18]. The half-maximal activity concentration (AC50) in test [16] is 6.55 µM (active).

In the case of `O=C=NCc1cccc(CN=C=O)c1`, the outcome in test [1], in [2], in [3], in test [4], in test [5] and in test [6] was inactive. Also, the outcome in [7], in [8], in [9], in test [10], in [11] and in test [12] was inactive. The outcome is “inactive” in test [13]; “inactive” in test [14]; “inactive” with CD40, CD40 (gene 958); “inactive” in test [15]; “inactive” in test [16]; “inactive” in test [17]. Moreover, the outcome in [18] was inactive.

As for `Cc1cnccn1`, the result in test [1], in [2], in [3], in test [4], in [5] and in [6] was inactive. Also, the outcome in test [7], in [8], in test [9], in test [10], in test [11] and in [12] was inactive. The outcome in test [13] is “inactive”; in test [14], “inactive”; with CD40, CD40 (gene 958), “inactive”; in test [15] it was “inactive”; in test [16] it was “inactive”; in [17] it was “inactive”. The outcome in test [18] was inactive.

As for `CC(C)(C)c1cc(CCC(=O)NCCCCCCNC(=O)CCc2cc(C(C)(C)C)c(O)c(C(C)(C)C)c2)cc(C(C)(C)C)c1O`, the outcome in [1], in [2], in [3], in [4], in test [5] and in [6] was inactive. Besides, the result in [7], in test [8], in test [9], in test [10], in test [11] and in test [12] was inactive. Also, the outcome was “inactive” in [13]; “inactive” in [14]; “inactive” with CD40, CD40 (gene 958); “inactive” in [15]; “inactive” in [16]; “inactive” in test [17]. For the same compound, the outcome in [18] was inactive.

As for `COC(F)(C(F)F)C(F)(F)F` (centres undefined), the outcome in test [1], in test [2], in [3], in [4], in test [5] and in test [6] was inactive. Further, the outcome in test [7], in test [8], in [9], in [10], in test [11] and in [12] was inactive. Moreover, the outcome was “inactive” in test [13]; “inactive” in test [14]; “inactive” with CD40, CD40 (gene 958); “inactive” in [15]; “inactive” in test [16]; “inactive” in test [17]. Moreover, the outcome in test [18] was inactive.

In the case of `C[C@]12CC[C@H]3C(=CCc4cc(O)ccc43)[C@@H]1CCC2=O`, the result in test [1], in test [2], in test [3], in test [4], in [5] and in [6] was inactive. Also, the outcome in test [7], in [8], in test [9], in test [10], in [11] and in test [12] was inactive. Further, the outcome was “inactive” in [13]; “inactive” in test [14]; “inactive” in the test with CD40, CD40 (gene 958); “inactive” in test [15]; “inactive” in test [16]; “inactive” in test [17]. The outcome in test [18] was inactive.
